A selection: hits, their analogues and other compounds. The true share with any hit is near 2.8%.
WRN inhibitor = qHTS for Inhibitors of WRN Helicase | Bifunctional 3'-5' exonuclease/ATP-dependent helicase WRN (Homo sapiens), Q14191 | WRN helicase unwinding, fluorescent forked duplex, kinetic | hit rate 0.46% among 360,000 | Potency, µM (series often up to 114 µM), without a hit: at the highest dose activity change, negative = inhibition, most hits filed as inhibitors; note: potency is the fitted concentration of half-maximal effect; % is set by controls: 0 for no effect and ±100 for the full control effect; nearly all actives have a fitted effect of over 55% in size
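Enzyme (20 nM final) and test compound sit together 15 min at room temperature before substrate addition. Substrate is a single-forked duplex oligonucleotide (100 nM) labelled with fluorophore and quencher, with 2 mM ATP; helicase unwinding raises red fluorescence, read kinetically.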
PI5P4Ka inh = qHTS for Inhibitors of phosphatidylinositol 5-phosphate 4-kinase (PI5P4K); PI5P4Kalpha enzyme, ADP-Glo luminescence, 60 min; stronger effect = lower value; max response, %; hit rate 1.2% among 330,000; active = max response of -50% or lower; inconclusive = between -30% and -50%; inactive = -30% or higher; note: value at the top dose of about 77 µM; % is set by controls: 0 for no effect and ±100 for the full control effect
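qHTS, 1536-well: enzyme/substrate mix, compound by pin tool, 5 microM ATP final; RT 60 min; ADP-Glo reagents 1 (45 min) then 2 (30 min); luminescence.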
Pol eta inh-1 = qHTS for Inhibitors of Polymerase Eta | DNA polymerase eta (Homo sapiens), Q9Y253 | recombinant Pol eta, fluorescent DNA replication assay | Potency, µM (top dose mostly 114 µM), for the others: top-dose activity change, negative = inhibition, usual class: inhibitors | hit rate 1.2% among 390,000 | AID 588591, 2011; note: potency is the fitted concentration of half-maximal effect; % is set by controls: 0 for no effect and ±100 for the full control effect
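Pol eta at 10 nM preincubated with compounds 15 min at room temperature; reaction started with fluorescent substrate (50 nM final) and read kinetically at 0 and 10 min.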
Pol kappa inh-1 = qHTS for Inhibitors of Polymerase Kappa. purified Pol kappa, fluorescent DNA synthesis assay, 10 min. Potency, µM (top dose mostly 107 µM), without a hit: at the highest dose activity, negative = inhibition, usual class: inhibitors. hit rate 0.53% among 400,000. AID 588579, 2011. DNA polymerase kappa (Homo sapiens), Q9UBT6; note: potency is the fitted concentration of half-maximal effect; % is set by controls: 0 for no effect and ±100 for the full control effect
Target sequence (Q9UBT6 whole entry, looked up): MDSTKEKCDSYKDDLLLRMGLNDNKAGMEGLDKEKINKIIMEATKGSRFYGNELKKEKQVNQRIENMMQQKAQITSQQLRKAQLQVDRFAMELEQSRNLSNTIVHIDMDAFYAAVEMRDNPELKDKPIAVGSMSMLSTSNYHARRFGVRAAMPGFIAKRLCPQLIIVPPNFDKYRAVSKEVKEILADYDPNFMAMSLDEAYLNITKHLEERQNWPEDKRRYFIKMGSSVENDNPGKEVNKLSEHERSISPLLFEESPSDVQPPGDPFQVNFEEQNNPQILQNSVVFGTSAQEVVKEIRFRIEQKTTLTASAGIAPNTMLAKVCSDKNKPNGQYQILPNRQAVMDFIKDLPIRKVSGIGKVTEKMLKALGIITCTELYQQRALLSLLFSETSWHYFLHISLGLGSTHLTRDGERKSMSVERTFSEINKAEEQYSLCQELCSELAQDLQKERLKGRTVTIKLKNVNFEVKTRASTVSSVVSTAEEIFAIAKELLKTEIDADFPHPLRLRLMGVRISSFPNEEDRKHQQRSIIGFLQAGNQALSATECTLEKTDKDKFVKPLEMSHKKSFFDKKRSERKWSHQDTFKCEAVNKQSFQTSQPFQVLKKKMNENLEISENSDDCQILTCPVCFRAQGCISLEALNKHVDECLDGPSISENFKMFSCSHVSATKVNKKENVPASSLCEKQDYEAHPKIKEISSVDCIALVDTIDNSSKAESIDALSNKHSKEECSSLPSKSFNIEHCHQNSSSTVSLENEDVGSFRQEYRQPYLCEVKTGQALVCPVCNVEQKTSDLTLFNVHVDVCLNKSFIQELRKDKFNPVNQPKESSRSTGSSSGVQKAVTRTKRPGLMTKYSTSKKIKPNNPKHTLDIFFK
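Readout: fluorescence, taken kinetically at 0 and 10 min. Conditions: 10 nM Pol kappa, 15 min RT compound preincubation, 50 nM substrate final. Controls: enzyme-free buffer wells.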
POLI inh = qHTS for Inhibitors of Polymerase Iota; DNA polymerase iota (Homo sapiens), Q9UNA4; Pol iota fluorescent replication assay, 10 min; Potency, µM (series often up to 115 µM), without a hit: top-dose activity, negative = inhibition, hits mostly inhibitors; hit rate 1% among 390,000; note: potency is the fitted concentration of half-maximal effect
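Pol iota at 10 nM preincubated 15 min with compounds at room temperature; reaction started with fluorescent substrate, 50 nM final. Fluorescence read kinetically at 0 and 10 min; buffer-only wells as negative control.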
POLB inh = qHTS Assay for Inhibitors of DNA Polymerase Beta; Pol beta primer extension/strand displacement, fluorescence kinetic; Potency, µM (doses to about 114 µM), without a hit: top-dose activity change, negative = inhibition, hits mostly inhibitors; hit rate 1.3% among 340,000; AID 485314, 2010; note: potency is the fitted concentration of half-maximal effect; % is set by controls: 0 for no effect and ±100 for the full control effect
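Curves were derived by four-parameter Hill fits of normalized qHTS data. The kinetic fluorescent primer-extension read was taken at 0 and 10 min after 50 nM substrate, following a 15 min room-temperature preincubation of 10 nM enzyme with compounds.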
PGK validate = qHTS for inhibitors of Phosphogylcerate Kinase: Hit Validation Screen; shares compounds with Pol kappa inh-1; TbPGK coupled GAPDH assay, Kinase-Glo luminescence; Potency, µM (doses to about 57.5 µM), for inactives: at the highest dose activity change, negative = inhibition, hits mostly inhibitors; hit rate 79% among 500; note: potency is the fitted concentration of half-maximal effect; % is set by controls: 0 for no effect and ±100 for the full control effect; nearly all actives have a fitted effect of over 65% in size
POLI cherry-pick = qHTS for Inhibitors of Polymerase Iota: Confirmatory Assay for Cherry-picked Compounds. shares compounds with Pol kappa inh-1. Pol iota primer extension, TAMRA/BHQ fluorescence. Potency, µM, usual class: inhibitors. hit rate 77% among 1,500. AID 720496, 2013; note: potency is the fitted concentration of half-maximal effect
Pol kappa inh-2 = qHTS for Inhibitors of Polymerase Kappa: Confirmatory Assay for Cherry-picked Compounds; shares compounds with Pol eta inh-1; purified Pol-kappa, fluorescent strand-displacement substrate; Potency, µM, actives largely listed as inhibitors; hit rate 76% among 920; note: potency is the fitted concentration of half-maximal effect
Pol eta inh-2 = qHTS for Inhibitors of Polymerase Eta: Confirmatory Assay for Cherry-picked Compounds. shares compounds with Pol eta inh-1. Pol eta primer extension, TAMRA/BHQ fluorescence, 10 min. Potency, µM, usual class: inhibitors. hit rate 64% among 2,600; note: potency is the fitted concentration of half-maximal effect
* = called active by the depositor; ? = inconclusive; . = no result shown; [ ] = remark or other dose. Unless noted, calls come from the whole dose curve; as a rule, active = well fitted curve in the direction sought with a large enough effect; inconclusive = small, poorly fitted or top-dose-only effect, or another doubt; inactive = no such curve, though single readings can be large; an effect the other way counts as inactive or inconclusive.

SMILES | WRN inhibitor | PI5P4Ka inh | Pol eta inh-1 | Pol kappa inh-1 | POLI inh | POLB inh | PGK validate | others
COc1cc(/C=N/N=C2/NC(=O)C(CC(=O)O)S2)ccc1OCc1ccc(Cl)cc1 (stereo not drawn) | -12% | -9 | ? | 0% | 0% | -2% | .
Cc1cc(C(=O)NCc2ccc(C(=O)O)o2)c(C)o1 | -34%[57.1 µM] | . | 4µM* | 32µM* | 20µM* | 28µM* | ? | POLI cherry-pick=27*;Pol eta inh-2=6.7*
CCCc1ccc(OC(=O)c2sc3ncn(Cc4cccc(F)c4)c(=O)c3c2C)cc1 | . | . | -18% | -13%[60.1 µM] | -4% | 27% | .
Clc1ccc(-c2nnc(-c3ccc(Br)cc3)c(N3CCSCC3)n2)cc1 | 2% | . | -18% | -3% | 20% | 1% | .
CCOC(=O)C1=C(C)N=c2s/c(=C/c3cccc([N+](=O)[O-])c3O)c(=O)n2C1c1cc(OC)c(OC)c(OC)c1 (stereo not drawn) | ? | -6 | -22% | -15% | ? | ? | .
Cc1ccc(-c2cc(C(=O)N/N=C/c3ccc([N+](=O)[O-])o3)c3ccccc3n2)o1 | -14%[11.6 µM] | ? | 50µM* | ? | ? | -9% | . | POLI cherry-pick=?;Pol eta inh-2=30*
COc1ccccc1NC(C)C(=O)c1c[nH]c2ccccc12 (stereo not drawn) | . | . | . | 6% | 21% | . | .
Cc1cccc(N2CCN(S(=O)(=O)c3cn(C)c(C)n3)CC2)c1C | . | . | -5% | -7%[60.1 µM] | -13% | 3% | .
CC1CC(Nc2cccc(O)c2)=CC(=O)O1 (stereo not drawn) | 2% | 5 | -10% | -2% | -7% | 8% | .
N#Cc1ccccc1N1CCN(C(=O)c2ccc(NC(=O)c3ccc(Br)o3)cc2)CC1 | -26% | ? | 22µM* | 71µM* | 22µM* | . | . | POLI cherry-pick=?;Pol kappa inh-2=?;Pol eta inh-2=76*
Cn1nnnc1SCC1=C(C(=O)O)N2C(=O)[C@@H](NC(=O)[C@@H](O)c3ccccc3)[C@@H]2SC1 | . | . | . | -16%[12 µM] | . | . | .
COc1ccc(-c2cc(C(F)(F)F)nc(SCC(=O)N(C)Cc3ccccc3)n2)cc1 | . | . | -11% | -15% | -15% | 15% | .
C/C(=N\NC(=O)c1cc(-c2cccc([N+](=O)[O-])c2)n[nH]1)c1ccccc1O | ? | -1 | 8.9µM* | -32% | -11% | 11µM* | . | POLI cherry-pick=47*;Pol kappa inh-2=84*
O=c1cc(-c2ccc(O)cc2)oc2c(O)c(O)c(O)c(O)c12 | 7.1µM* | -15 | 1.6µM* | 10µM* | 10µM* | 2.2µM* | 0.92µM* | POLI cherry-pick=7.5*;Pol kappa inh-2=4.7*;Pol eta inh-2=5.4*
COC(=O)c1sc2nc(C)cc(C)c2c1N | -6% | 7 | -8% | -2% | 3% | 1% | .
Cc1ccccc1NC(=O)c1cc(-c2ccco2)nc2ccccc12 | ? | ? | 45µM* | 89µM* | 40µM* | . | . | POLI cherry-pick=53*;Pol eta inh-2=48*
CCCCOc1ccc(C(=O)N(Cc2ccco2)Cc2ccco2)cc1 | . | . | 32µM* | -37% | ? | 22µM* | . | POLI cherry-pick=67*;Pol kappa inh-2=15*;Pol eta inh-2=54*
O=C(O)C1=NN(c2cc(Cl)c(S(=O)(=O)O)cc2Cl)C(=O)C1 | ? | -4 | 22µM* | 79µM* | 1.6µM* | . | 9.2µM* | Pol kappa inh-2=15*;Pol eta inh-2=?
CCOc1ccc(NS(=O)(=O)c2ccc3[nH]cc(C(=O)NC4CCCC4)c(=O)c3c2)cc1 | . | . | -5% | -33% | ? | ? | .
COC(=O)/C(C(C)=O)=C(\C=C\N(C)C)N(C)C | -8% | . | -8% | -3% | 24% | 17% | .
CCC(COC)Oc1cc(NCc2ccccc2)c2ncn(C(C)C)c2c1 (stereo not drawn) | ? | 0 | 79µM* | 5% | 3.2µM* | . | . | POLI cherry-pick=47*;Pol eta inh-2=76*
COc1ccc(CCNC(=O)C(=O)c2c[nH]c3ccccc23)cc1 | . | . | . | 7%[19.4 µM] | . | . | .
CCNC(=O)C1(C)CCCN(C(=O)c2sc(-c3ccccc3)nc2C)C1 (stereo not drawn) | -5% | -1 | . | . | . | . | .
CCN(c1ccccc1)S(=O)(=O)c1cc(C(=O)O)ccc1C | -31%[11.6 µM] | ? | 13µM* | -30% | ? | 13µM* | . | POLI cherry-pick=7.5*;Pol kappa inh-2=5.3*;Pol eta inh-2=9.5*
CCC(Sc1nc2ccsc2c(=O)n1Cc1ccc(C(=O)O)cc1)C(=O)Nc1cc(Cl)ccc1C (stereo not drawn) | 4% | 1 | ? | . | . | . | . | POLI cherry-pick=67*;Pol kappa inh-2=67*
SMILES | WRN inhibitor | PI5P4Ka inh | Pol eta inh-1 | Pol kappa inh-1 | POLI inh | POLB inh | PGK validate | others
CCc1ccccc1N(C)C(=O)C1CCCN(c2ncnc3c2nc2n3CCCCC2)C1 (stereo not drawn) | . | . | -14% | -3% | 11% | -16% | .
O=C(O)c1cccc(-n2cccc2/C=C2\NC(=O)N(Cc3ccc(F)cc3)C2=O)c1 | ? | ? | 20µM* | 79µM* | 22µM* | 11µM* | . | POLI cherry-pick=67*;Pol eta inh-2=30*
CCC(C)[C@H]1CNCCN1CCc1cccc2ccccc12 (stereo partly drawn) | -5% | -25 | 8% | -29% | ? | . | ?
O=C(O)c1cc(/C=C/C(=O)c2cc(F)ccc2O)c2c(c1)COCO2 | -25%[11.6 µM] | -30 | 22µM* | ? | 14µM* | ? | . | POLI cherry-pick=67*;Pol eta inh-2=48*
COc1cc(/C=N/NC(=O)c2cncc(Br)c2)ccc1OC(=O)c1ccc2c(c1)OCO2 | . | . | . | . | . | 6% | .
COc1ccc(CCN2C(=O)NC(NC(=O)c3ccccc3OC)(C(F)(F)F)C2=O)cc1OC (stereo not drawn) | . | . | -16% | 1% | 17% | -24% | .
CC(=O)Nc1ccc(NC(=O)CSc2nc(N)c(NC(=O)c3ccccc3F)c(=O)[nH]2)cc1 | ? | ? | 25µM* | ? | 40µM* | ? | . | POLI cherry-pick=67*;Pol kappa inh-2=?;Pol eta inh-2=?
COc1cccc(S(=O)(=O)N2C[C@H](O)COC[C@H]3O[C@@H](CC(=O)N4CCN(C)CC4)CC[C@@H]32)c1 | 7% | 0 | . | . | . | . | .
CCc1ccc(-c2nc3c(=O)n(C)c(=O)nc-3n(CC)n2)cc1 | . | . | . | -20% | -98% | . | . | POLI cherry-pick=2.1*;Pol eta inh-2=1.5*
Cc1cccc(NC(=O)Cn2c(O)c(N=NC(=O)c3ccccc3O)c3ccccc32)c1 | ? | -4 | 45µM* | -15% | 91% | 16µM* | . | POLI cherry-pick=47*;Pol eta inh-2=?

Screens (PubChem BioAssay)
